Screens (PubChem)
PLK1 PBD inh = PLK1 (human) polo-box domain binding inhibition; Plk1 PBD binding of FITC phosphopeptide, fluorescence polarization; Potency, µM, inactives show max response, negative = inhibition, actives largely listed as inhibitors; 360,000 compounds, 2.8% hits; also: series mostly up to about 57 µM; nearly all actives have a fitted effect of over 65% in size
TDP1 inh = inhibitors of human tyrosyl-DNA phosphodiesterase TDP1; Q9NUW8; recombinant TDP1, AlphaScreen DNA substrate cleavage; Potency, µM (titrated, usually from 130 µM), without a hit: top-dose activity change, negative = inhibition, hits mostly inhibitors; 350,000 compounds, 0.28% hits; also: nearly all actives have a fitted effect of over 40% in size
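Enzyme-compound mixtures sat 15 min at room temperature, followed by a 5 min reaction with 15 nM final substrate and 10 min with AlphaScreen beads. Recombinant human Tdp1 was used at 1 nM final.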
GCN5L2 inh = GCN5L2 (KAT2A) acetyltransferase inhibition. Potency, µM (highest dose often 58.9 µM), without a hit: at the highest dose activity change, negative = inhibition, usual class: inhibitors. 390,000 compounds, 0.21% hits. GCN5L2 HAT assay, ThioGlo1 CoA-SH fluorescence. Q92830
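GCN5L2 (20 nM) in 50mM HEPES pH 7.5, 0.1mM EDTA, 0.01% Tween-20 preincubated 15 min with compounds at room temperature. Reaction started with H3(1-25) 75uM, acetyl-CoA 70uM, ThioGlo1 50uM; CoA-thiol fluorescence (Ex340/Em540) read at 0 and 20 min.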
VDR inhibitor = inhibitors of human vitamin D receptor. P11473. VDR-SRC2-3 peptide fluorescence polarization, 2 h. Potency, µM, for the others: max response, negative = inhibition, usual class: inhibitors. 400,000 compounds, 0.93% hits. AID 504847
Target sequence (P11473 whole entry, looked up): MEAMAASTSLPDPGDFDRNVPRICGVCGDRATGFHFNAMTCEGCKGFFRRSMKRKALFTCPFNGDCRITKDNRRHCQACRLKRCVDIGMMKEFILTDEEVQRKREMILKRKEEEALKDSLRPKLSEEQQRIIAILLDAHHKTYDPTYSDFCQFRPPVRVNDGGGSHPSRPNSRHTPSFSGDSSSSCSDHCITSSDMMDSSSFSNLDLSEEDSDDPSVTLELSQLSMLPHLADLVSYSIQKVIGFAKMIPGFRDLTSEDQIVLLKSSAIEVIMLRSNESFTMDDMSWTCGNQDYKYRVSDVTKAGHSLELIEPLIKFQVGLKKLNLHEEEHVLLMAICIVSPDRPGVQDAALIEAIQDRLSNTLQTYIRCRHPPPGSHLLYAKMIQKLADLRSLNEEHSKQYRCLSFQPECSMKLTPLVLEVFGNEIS
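Two reagent solutions held at 4 deg C in the dark were dispensed, compounds pinned at 23 nl, and the mixture incubated 2 h at room temperature. Read-out: fluorescence polarization of VDR–SRC2-3 peptide binding.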
TDP1 cell noCPT = qHTS for Inhibitors of human tyrosyl-DNA phosphodiesterase 1 (TDP1): qHTS in cells in absence of CPT | DT40 Tdp1-/- hTDP1 cells, no CPT, ATP luminescence, 48 h | Potency, µM (series often up to 46.2 µM), for the others: at the highest dose activity change, negative = growth inhibition, actives largely listed as inhibitors | 420,000 compounds, 15% hits; also: nearly all actives have a fitted effect of over 55% in size
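Compound effects on proliferation are scored in DT40 Tdp1-/-;hTDP1 cells in the absence of CPT. ATP levels (CellTiter-Glo luminescence) are recorded after a ≥48 hr, 37 °C incubation.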
DT40 TDP1 CPT = DT40-hTDP1 cell growth loss with CPT; 420,000 compounds, 12% hits; AID 686979; chicken DT40 Tdp1-/-;hTDP1 cells + 20 nM CPT, ATP luminescence, 48 h; Potency, µM (doses to about 46.2 µM), for the others: at the top dose activity change, negative = growth inhibition, most hits filed as inhibitors; also: nearly all actives have a fitted effect of over 55% in size
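Chicken DT40 Tdp1-/- cells stably complemented with human TDP1 were seeded at 400 cells/well in medium containing 20 nM camptothecin, exposed to pin-transferred compounds, and grown at 37 °C for at least 48 hr. Viability was read as ATP luminescence.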
* marks the source's active call; other numbers are inactive results; ? = inconclusive; nt = no result shown; [ ] = remark or other dose. Most compounds without a hit are left out; they make up all but 18% or so of the library. Calls follow the shape of the dose curve; as a rule, active = well fitted curve in the direction sought with a large enough effect; inconclusive = small, poorly fitted or top-dose-only effect, or another doubt; inactive = no such curve, though single readings can be large; an effect the other way counts as inactive or inconclusive. % is scaled to controls: 0 for no effect and ±100 for the full control effect; potency is read from the fitted curve at half-maximal effect.

SMILES	PLK1 PBD inh	TDP1 inh	GCN5L2 inh	VDR inhibitor	TDP1 cell noCPT	DT40 TDP1 CPT
COc1cccc(/C=N/Nc2nccnc2Cl)c1O	-2%	8%	-7%	-1%	4.6µM*	3.3µM*
CN1CCN(c2cc(-c3ccccc3Cl)ncn2)CC1	nt	nt	1%	2%	-5%	-4%
COc1cccc(Nc2nc(N)nc(-c3oc4ccccc4c3C)n2)c1	0%	5%	-12%	8%	8.2µM*	6.5µM*
Cc1ccc(S(=O)(=O)N2[C@@H](c3cccc(Cl)c3)C(C(=O)OC(C)(C)C)=CC[C@H]2c2ccc(C(C)C)cc2)cc1	-3%	nt	nt	nt	15µM*	?
Cc1ccc(C(=O)NNC(=O)COc2ccc(Cl)cc2C)o1	6%	0%	3%	14%	?	?
COc1ccccc1CNC(=O)C1CCCN(c2nc3ccccc3n3cccc23)C1 (stereo unspecified)	nt	-8%	-5%	-6%	13µM*	?
O=C1N(c2ccccc2)C[C@@H]2C[C@@H](c3cc4ccccc4o3)N3CCC[C@@]123	-23%	3%	2%	9%	23µM*	-5%
CSc1nc(NCc2ccco2)c2ccccc2n1	-21%	5%	-4%[0.501 µM]	4%	?	?
Cn1nc(N)c2ncc(-c3ccc(Cl)cc3)nc21	1%	nt	nt	nt	-4%	-8%
NC(=O)CC(NC(=O)c1ccc(Br)cc1)c1ccc(NC2CCCCCCC2)c([N+](=O)[O-])c1 (stereo unspecified)	?	nt	-2%	-27%	16µM*	16µM*
COc1cc(Cl)ccc1OC1(C)CCN(Cc2ccc(SC)cc2)C1 (stereo unspecified)	-8%	nt	nt	nt	18µM*	13µM*
CC(=O)O[C@@]12CO[C@@H]1C[C@H](O)[C@@]1(C)C(=O)[C@H](O)C3=C(C)[C@@H](OC(=O)C(O)[C@@H](NC(=O)OC(C)(C)C)c4ccccc4)C[C@@](O)([C@@H](OC(=O)c4ccccc4)[C@H]21)C3(C)C (stereo partly specified)	nt	nt	-9%	-9%	nt	nt
O=C(CSc1nc2nc(-c3cccs3)cc(C(F)(F)F)c2c(=O)[nH]1)Nc1c(F)c(F)c(F)c(F)c1F	34µM*	1%	-26%	20%	?	?
CN1CCN(c2ncc3nc(-c4cccc(C#N)c4)c(=O)n(CCC#N)c3n2)CC1	nt	nt	-28%	3%	21µM*	?
CC1=CC(C)(C)N(C(=O)CSc2nnc(N)s2)c2c(C)cc(C)cc21	-17%	3%	4µM*	-12%	?	?
O=C(O)c1cccs1	nt	nt	nt	nt	-6%	-5%
O=C1CSC2(C(=O)N3CCCc4cccc2c43)N1c1cccc(C(F)(F)F)c1 (stereo unspecified)	-9%	3%	-5%	-6%	?	21µM*
O=C(NCc1cccc(Cl)c1)c1c2c(nc3ccccc13)C(=O)N(C1CCCCC1)C2	nt	7%	-4%	8%	10µM*	15µM*
C/C=C\C=C/C(=O)Nc1cccc(C2=NOC3(C2)C[C@@H](C(N)=O)N(C(=O)/C=C/C=C\C)C3)c1 (stereo partly specified)	?	20µM*	-35%	?	0%	?
COc1cc(/C=N/N=C2\CC3CCC2(C)C3(C)C)ccc1O (stereo unspecified)	-13%	-2%	nt	-10%	0%	-10%
O=C(OCC(=O)N1CCc2ccccc21)[C@@H]1CC(O)CN1S(=O)(=O)c1ccccc1[N+](=O)[O-] (stereo partly specified)	-2%	0%	1%	-19%	18µM*	21µM*
CC1=C(C(=O)OC(C)C)C(c2ccc(Cl)cc2)n2c(sc(=Cc3ccc(OCC(=O)O)cc3)c2=O)=N1 (stereo unspecified)	-20%	nt	nt	nt	?	?
Cc1nn(-c2ccccc2)c(N2CCCC2)c1/C=N/NC(=O)c1cc(-c2ccccc2)nc2ccccc12	0%	-3%	-16%	-1%	?	?
COc1ccc(CN2CSC(=S)N(Cc3ccccc3)C2)cc1	-4%	-1%	-9%	9%	?	?
Cc1c(C(=O)OC2CCCCCC2)[nH]c2c1C(=O)CC(c1ccc(N(C)C)cc1)C2 (stereo unspecified)	nt	-5%	-20%	-20%	?	-4%
